“And” between values parts separate entries of the source, which are not always exact repeats. Identical values can stand only once. About 83,000 compounds went through this panel and 20% of them were active in at least one assay; those are over-represented in the sample as a whole.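 Values shown are percent growth following 48 h exposure of cells in 96-well plates to a single concentration of compound; below 10 was considered active.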 Values without a mark were called inactive. The source made the active and inactive calls.

The record followed here is PubChem BioAssay (NCI).

In the assay the test system is MDA-MB-468 breast. The experiment in a line: NCI-60 one-dose screen, 48 h (100 = growth as untreated, 0 = no growth, -100 = all killed). To be noted: 10 µM unless noted.
As for `CCN1CCN(Cc2ccc(NC(=O)c3nc4ccc5[nH]ncc5c4c4c3CCCC4)cc2C(F)(F)F)CC1`, the growth was -51.9% (active).
As for `N#Cc1nc(-c2ccccc2)oc1S(=O)(=O)N1CCN(c2ccccc2)CC1`, the figure is 98.3%; as for `Cc1cc(O)c(C(C)C)cc1N`, 8.67% (active) and -40.1% (active); as for `COc1ccc2c(c1)nc(N)c1c3cc(OC)c(OC)cc3cn21`, 2.7% (active).
